Test in all cases: NCI-60 one-dose screen, 48 h (100 = growth as untreated, 0 = no growth, -100 = all killed)
The subject of one experiment is NCI-H23 lung. The following applies: 10 µM unless noted.
The subject of the next experiment is NCI-H226 lung. The following applies: 10 µM unless noted.
The subject of another experiment is NCI-H322M lung. The following applies: 10 µM unless noted.
Another experiment concerns HOP-62 NSCLC. The following applies: 10 µM unless noted.
Another experiment deals with NCI-H460 lung. The following applies: 10 µM unless noted.
In the next experiment the test system is 786-0 renal. The following applies: 10 µM unless noted.
Another experiment deals with COLO 205 colon. The following applies: 10 µM unless noted.
The next experiment deals with A549/ATCC NSCLC. The following applies: 10 µM unless noted.
The subject of another experiment is HOP-92 NSCLC. The following applies: 10 µM.
For a further experiment, the system named is NCI-H522 lung. The following applies: 10 µM.

Experimental findings from PubChem BioAssay (NCI) are described below.

About 83,000 compounds went through this panel and 20% of them were active in at least one assay; those are over-represented in the sample as a whole.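 Negative percent growth values reflect cell death: -40 means 40% of the cells present at the start died, and -100 means all died.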 A number with no mark means an inactive call. Active and inactive are the calls of the source. Rule for the calls: active = growth percent below 10; inactive = the rest.

Turning to `Br/C(=N\Nc1nn[nH]n1)c1ccccc1`, the growth with NCI-H23 lung was 98.9%; in the experiment on NCI-H226 lung, 90.6%; with NCI-H322M lung, 96.3%; in the experiment on HOP-62 NSCLC, 98%; with NCI-H460 lung, 105%; in the experiment with 786-0 renal, 92.2%. Moreover, the growth in the experiment on COLO 205 colon is 104%.

In the case of `CCN(CC)C(=O)C1(C)CCCC2(C)c3cc(OC(C)=O)ccc3CCC12` (stereo not given), the growth in the experiment with NCI-H23 lung was 84.3%; in the experiment with NCI-H226 lung it was 75.8%; with NCI-H322M lung, 83.5%; in the experiment with HOP-62 NSCLC, 94.9%; in the experiment with NCI-H460 lung, 90%; in the experiment on 786-0 renal, 92%. Also, in the experiment with COLO 205 colon, the growth was 92%.

For `CCOC(=O)C(C)C(C)(O)c1ccccc1` (stereo not given), the growth in the experiment with NCI-H23 lung is 98.5%; in the experiment with NCI-H226 lung it was 94.1%; in the experiment with NCI-H322M lung it was 93.2%; with HOP-62 NSCLC it was 109%; in the experiment with NCI-H460 lung it was 103%; with 786-0 renal it was 94.1%. Besides, the growth in the experiment with COLO 205 colon is 112%.

Consider `COC(=O)[C@H](Cc1cn(C)cn1)NC(=O)[C@H](Cc1c[nH]c2ccccc12)NC(=O)Nc1cc(C(F)(F)F)cc(C(F)(F)F)c1`, for which the growth is -72.4% [100 µM] (active) with NCI-H23 lung; -47.9% [100 µM] (active) in the experiment with NCI-H226 lung; -41.9% [100 µM] (active) in the experiment on NCI-H322M lung; -92% [100 µM] (active) with HOP-62 NSCLC; -25.8% [100 µM] (active) in the experiment on NCI-H460 lung; -50.8% [100 µM] (active) in the experiment on A549/ATCC NSCLC. Besides, the growth in the experiment with 786-0 renal was -83.8% [100 µM] (active); in the experiment with COLO 205 colon, -77.1% [100 µM] (active).

`Cc1ncc(C(=O)Nc2ccc(CN3CCN(C)CC3)c(C(F)(F)F)c2)cc1C#Cc1c(N)ncc2ccccc12`: the growth with NCI-H23 lung is -73.1% (active); in the experiment on NCI-H226 lung it was -79.1% (active); in the experiment with NCI-H322M lung it was -99% (active); with HOP-62 NSCLC, -97.2% (active); with HOP-92 NSCLC, -37.9% (active); in the experiment with NCI-H522 lung it was -85.7% (active). The figures for the growth with A549/ATCC NSCLC and in the experiment on 786-0 renal were -96.6% (active) and -91.8% (active), respectively.

Turning to `Cc1ccc(S(=O)(=O)Nc2cccc(Cn3c(=O)[nH]c4ccc(Oc5ncccn5)cc4c3=O)c2)cc1`, the growth in the experiment on NCI-H23 lung is 85.4%; in the experiment on NCI-H226 lung, 86.1%; in the experiment with NCI-H322M lung, 79.9%; with HOP-62 NSCLC, 72.2%; in the experiment with HOP-92 NSCLC, 62.9%; with NCI-H522 lung, 33.6%. Also, the figures for the growth with A549/ATCC NSCLC and in the experiment on 786-0 renal were 90.7% and 95.9%, respectively.

Regarding `C[n+]1c2ccccc2c(Nc2ccc(NS(=O)(=O)CCCCN=C(N)N)cc2)c2ccc(N)cc21`, the growth in the experiment on NCI-H23 lung was 26%; with NCI-H226 lung, 41%; in the experiment on NCI-H322M lung, 71.4%; in the experiment with HOP-62 NSCLC, 32.2%; in the experiment with NCI-H460 lung, 10.9%; with 786-0 renal, 44.1%. Also, in the experiment with COLO 205 colon, the growth is 50.4%.

`CCCCN(CCCC)c1ccc(C(=O)O)cc1`: the growth is 98.1% in the experiment with NCI-H23 lung; 99.5% in the experiment with NCI-H226 lung; 98.4% in the experiment on NCI-H322M lung; 98% with HOP-62 NSCLC; 104% in the experiment on NCI-H460 lung; 99.4% with 786-0 renal. In addition, the growth with COLO 205 colon is 98.8%.

Regarding `OCCN1CCCN(CCCN2c3ccccc3Sc3ccc(C(F)(F)F)cc32)CC1`, the growth was 68.8% in the experiment with NCI-H23 lung; 92.7% in the experiment with NCI-H226 lung; 73.6% with NCI-H322M lung; 74.8% in the experiment on HOP-62 NSCLC; 40.7% in the experiment with NCI-H460 lung; 65.1% in the experiment with 786-0 renal. For the same compound, in the experiment on COLO 205 colon, the growth was -81.8% (active).

`COC(=O)C(Cc1cnc[nH]1)N1CC(=O)N2[C@@H](c3ccccc3)SC[C@H]2C1=O` (stereo not given in full): the growth is 100% in the experiment with NCI-H23 lung; 143% with NCI-H226 lung; 112% in the experiment on NCI-H322M lung; 114% in the experiment on HOP-62 NSCLC; 109% in the experiment on NCI-H460 lung; 96.4% with A549/ATCC NSCLC. Besides, the growth in the experiment on 786-0 renal was 107%; with COLO 205 colon, 124%.

Consider `C/C=C/C/C=C/[C@H](C)C[C@H](O)[C@@H]1C[C@@H]2O[C@H]2/C=C/[C@@H]2OC(C)(C)O[C@H]2/C=C/C[C@H](C)CC(=O)O1`, for which the growth in the experiment on NCI-H23 lung was 36.3%; in the experiment with NCI-H226 lung, 30.5%; in the experiment with NCI-H322M lung it was 55.5%; with HOP-62 NSCLC, 41.6%; in the experiment on NCI-H460 lung it was 17.4%; in the experiment with A549/ATCC NSCLC it was 24.7%. Further, the growth in the experiment with 786-0 renal was 53.5%; in the experiment with COLO 205 colon, 61.1%.

On to `CCCCCCCCC(=O)Nc1ccc(O)cc1`, for which the growth with NCI-H23 lung was 92.3%; with NCI-H226 lung, 104%; in the experiment on NCI-H322M lung, 88.1%; in the experiment with HOP-62 NSCLC, 99.3%; in the experiment on NCI-H460 lung, 105%; in the experiment with 786-0 renal, 95.9%. Moreover, in the experiment with COLO 205 colon, the growth was 94.9%.

Turning to `CCOC1=C(Cl)C(=O)C(OCC)=C(Cl)C1=O`, the growth with NCI-H23 lung was 107%; in the experiment on NCI-H226 lung, 103%; in the experiment on NCI-H322M lung, 94.7%; in the experiment with HOP-62 NSCLC, 97.6%; with NCI-H460 lung, 109%; in the experiment with A549/ATCC NSCLC, 108%. The growth in the experiment with 786-0 renal was 97.9%; with COLO 205 colon, 104%.

With `CCOc1ccc(Br)cc1/C=C(\C#N)c1ccc([N+](=O)[O-])cc1`, the growth with NCI-H23 lung is 87.6%; in the experiment on NCI-H226 lung, 81.2%; in the experiment on NCI-H322M lung it was 77.4%; in the experiment with HOP-62 NSCLC, 22.1%; in the experiment with NCI-H460 lung, 82.2%; with 786-0 renal, 86.3%. Besides, the growth in the experiment on COLO 205 colon was 97.2%.

As for `CC(C)(C)c1cc(C[P+](c2ccc(Cl)cc2)(c2ccc(Cl)cc2)c2ccc(Cl)cc2)cc(C(C)(C)C)c1O`, the growth with NCI-H23 lung was 86.5%; with NCI-H226 lung, 90.6%; in the experiment on NCI-H322M lung, 86.1%; in the experiment with HOP-62 NSCLC it was 98.9%; in the experiment on NCI-H460 lung, 94.9%; in the experiment on 786-0 renal it was 99.1%. In the experiment with COLO 205 colon, the growth was 50.4%.

As for `OCCN1CCN(CC/C=C2/c3ccccc3Sc3ccc(C(F)(F)F)cc32)CC1`, the growth with NCI-H23 lung was 72.3%; in the experiment on NCI-H226 lung it was 91%; in the experiment on NCI-H322M lung it was 72.6%; in the experiment with HOP-62 NSCLC, 75.9%; in the experiment on NCI-H460 lung, 82.7%; in the experiment on 786-0 renal, 71.2%. Besides, the growth in the experiment on COLO 205 colon was 1.04% (active).

Turning to `O=C(NC(=S)NNC(=S)NNc1ccccc1)c1ccccc1`, the growth with NCI-H23 lung was 25.9%; in the experiment on NCI-H226 lung it was 40.6%; with NCI-H322M lung, 68.2%; with HOP-62 NSCLC it was 43%; in the experiment on NCI-H460 lung, 13.2%; with 786-0 renal, 67.7%. Also, the growth in the experiment on COLO 205 colon is 81%.
